Measurements from the supplement of paper PMC4466140.

B1: unnamed (peptide)
chain: NGRRRPKFRVQLSGN

Target: AgAbp1
Test: SPOT peptide array binding signal intensity (averaged, normalized) (arbitrary units (background-subtracted, floor 0; scale differs between SH3 domains)); higher = stronger binding of the SH3 domain to the peptide
Procedure, shortened: (§1)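 Peptides were synthetic 15-mers on cellulose membranes, with every cysteine replaced by serine. They were incubated overnight at 4°C with GST-SH3 domains from four yeast species at 10 μg/ml in TBS-based blocking buffer. Binding signal, the replicate-averaged normalized and background-subtracted spot intensity, is in arbitrary units that differ between domains.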

Binder	SPOT peptide array binding signal intensity
B1	206

Target: AgBbc1
Test: as above
Procedure, shortened: as §1

Binder	SPOT peptide array binding signal intensity
B1	71

Target: AgBem1-D1
Test: as above
Procedure, shortened: as §1

Binder	SPOT peptide array binding signal intensity
B1	339

Target: AgBzz1-D1
Test: as above
Procedure, shortened: as §1

Binder	SPOT peptide array binding signal intensity
B1	84

Target: AgBzz1-D2
Test: as above
Procedure, shortened: as §1

Binder	SPOT peptide array binding signal intensity
B1	46

Target: AgCyk3
Test: as above
Procedure, shortened: as §1

Binder	SPOT peptide array binding signal intensity
B1	5

Target: AgFus1
Test: as above
Procedure, shortened: as §1

Binder	SPOT peptide array binding signal intensity
B1	1440

Target: AgHof1
Test: as above
Procedure, shortened: as §1

Binder	SPOT peptide array binding signal intensity
B1	47.8

Target: AgHse1
Test: as above
Procedure, shortened: as §1

Binder	SPOT peptide array binding signal intensity
B1	1600

Target: AgLsb1
Test: as above
Procedure, shortened: as §1

Binder	SPOT peptide array binding signal intensity
B1	16.5

Target: AgLsb4
Test: as above
Procedure, shortened: as §1

Binder	SPOT peptide array binding signal intensity
B1	379

Target: AgMyo5
Test: as above
Procedure, shortened: as §1

Binder	SPOT peptide array binding signal intensity
B1	1.5

Target: AgNbp2
Test: as above
Procedure, shortened: as §1

Binder	SPOT peptide array binding signal intensity
B1	430

Target: AgRvs167
Test: as above
Procedure, shortened: as §1

Binder	SPOT peptide array binding signal intensity
B1	9

Target: AgSho1
Test: as above
Procedure, shortened: as §1

Binder	SPOT peptide array binding signal intensity
B1	269

Target: AgSla1-D1-D2
Test: as above
Procedure, shortened: as §1

Binder	SPOT peptide array binding signal intensity
B1	462

Target: AgSla1-D3
Test: as above
Procedure, shortened: as §1

Binder	SPOT peptide array binding signal intensity
B1	13

Target: CaAbp1-D1
Test: as above
Procedure, shortened: as §1

Binder	SPOT peptide array binding signal intensity
B1	596

Target: CaAbp1-D2
Test: as above
Procedure, shortened: as §1

Binder	SPOT peptide array binding signal intensity
B1	855

Target: CaBbc1
Test: as above
Procedure, shortened: as §1

Binder	SPOT peptide array binding signal intensity
B1	134

Target: CaBem1-D1
Test: as above
Procedure, shortened: as §1

Binder	SPOT peptide array binding signal intensity
B1	74.5

Target: CaBzz1-D1
Test: as above
Procedure, shortened: as §1

Binder	SPOT peptide array binding signal intensity
B1	185

Target: CaBzz1-D2
Test: as above
Procedure, shortened: as §1

Binder	SPOT peptide array binding signal intensity
B1	114

Target: CaCyk3
Test: as above
Procedure, shortened: as §1

Binder	SPOT peptide array binding signal intensity
B1	33

Target: CaFus1
Test: as above
Procedure, shortened: as §1

Binder	SPOT peptide array binding signal intensity
B1	3650

Target: CaHof1
Test: as above
Procedure, shortened: as §1

Binder	SPOT peptide array binding signal intensity
B1	0.75

Target: CaHse1
Test: as above
Procedure, shortened: as §1

Binder	SPOT peptide array binding signal intensity
B1	202

Target: CaLsb1
Test: as above
Procedure, shortened: as §1

Binder	SPOT peptide array binding signal intensity
B1	4

Target: CaLsb4
Test: as above
Procedure, shortened: as §1

Binder	SPOT peptide array binding signal intensity
B1	238

Target: CaMyo5
Test: as above
Procedure, shortened: as §1

Binder	SPOT peptide array binding signal intensity
B1	4

Target: CaNbp2
Test: as above
Procedure, shortened: as §1

Binder	SPOT peptide array binding signal intensity
B1	762

Target: CaRvs167
Test: as above
Procedure, shortened: as §1

Binder	SPOT peptide array binding signal intensity
B1	80.3

Target: CaRvs167-3
Test: as above
Procedure, shortened: as §1

Binder	SPOT peptide array binding signal intensity
B1	232

Target: CaSho1
Test: as above
Procedure, shortened: as §1

Binder	SPOT peptide array binding signal intensity
B1	1190

Target: CaSla1-D1-D2
Test: as above
Procedure, shortened: as §1

Binder	SPOT peptide array binding signal intensity
B1	295

Target: CaSla1-D3
Test: as above
Procedure, shortened: as §1

Binder	SPOT peptide array binding signal intensity
B1	84

Target: ScAbp1
Test: as above
Procedure, shortened: as §1

Binder	SPOT peptide array binding signal intensity
B1	130

Target: ScBbc1
Test: as above
Procedure, shortened: as §1

Binder	SPOT peptide array binding signal intensity
B1	28.8

Target: ScBem1-D1
Test: as above
Procedure, shortened: as §1

Binder	SPOT peptide array binding signal intensity
B1	166

Target: ScBzz1-D1
Test: as above
Procedure, shortened: as §1

Binder	SPOT peptide array binding signal intensity
B1	41

Target: ScBzz1-D2
Test: as above
Procedure, shortened: as §1

Binder	SPOT peptide array binding signal intensity
B1	104

Target: ScCyk3
Test: as above
Procedure, shortened: as §1

Binder	SPOT peptide array binding signal intensity
B1	131

Target: ScFus1
Test: as above
Procedure, shortened: as §1

Binder	SPOT peptide array binding signal intensity
B1	2430

Target: ScHof1
Test: as above
Procedure, shortened: as §1

Binder	SPOT peptide array binding signal intensity
B1	6.5

Target: ScHse1
Test: as above
Procedure, shortened: as §1

Binder	SPOT peptide array binding signal intensity
B1	3000

Target: ScLsb1
Test: as above
Procedure, shortened: as §1

Binder	SPOT peptide array binding signal intensity
B1	6

Target: ScLsb2
Test: as above
Procedure, shortened: as §1

Binder	SPOT peptide array binding signal intensity
B1	14

Target: ScLsb3
Test: as above
Procedure, shortened: as §1

Binder	SPOT peptide array binding signal intensity
B1	719

Target: ScLsb4
Test: as above
Procedure, shortened: as §1

Binder	SPOT peptide array binding signal intensity
B1	42.5

Target: ScMyo3
Test: as above
Procedure, shortened: as §1

Binder	SPOT peptide array binding signal intensity
B1	1.5

Target: ScMyo5
Test: as above
Procedure, shortened: as §1

Binder	SPOT peptide array binding signal intensity
B1	4.75

Target: ScNbp2
Test: as above
Procedure, shortened: as §1

Binder	SPOT peptide array binding signal intensity
B1	489

Target: ScPex13
Test: as above
Procedure, shortened: as §1

Binder	SPOT peptide array binding signal intensity
B1	4

Target: ScRvs167
Test: as above
Procedure, shortened: as §1

Binder	SPOT peptide array binding signal intensity
B1	52.7

Target: ScSho1
Test: as above
Procedure, shortened: as §1

Binder	SPOT peptide array binding signal intensity
B1	2060

Target: ScSla1-D1-D2
Test: as above
Procedure, shortened: as §1

Binder	SPOT peptide array binding signal intensity
B1	693

Target: ScSla1-D3
Test: as above
Procedure, shortened: as §1

Binder	SPOT peptide array binding signal intensity
B1	6.5

Target: SpAbp1-D1
Test: as above
Procedure, shortened: as §1

Binder	SPOT peptide array binding signal intensity
B1	561

Target: SpBbc1
Test: as above
Procedure, shortened: as §1

Binder	SPOT peptide array binding signal intensity
B1	13

Target: SpBzz1-D1
Test: as above
Procedure, shortened: as §1

Binder	SPOT peptide array binding signal intensity
B1	162

Target: SpBzz1-D2
Test: as above
Procedure, shortened: as §1

Binder	SPOT peptide array binding signal intensity
B1	0.75

Target: SpCyk3
Test: as above
Procedure, shortened: as §1

Binder	SPOT peptide array binding signal intensity
B1	4

Target: SpHof1
Test: as above
Procedure, shortened: as §1

Binder	SPOT peptide array binding signal intensity
B1	269

Target: SpHof1-2
Test: as above
Procedure, shortened: as §1

Binder	SPOT peptide array binding signal intensity
B1	12.5

Target: SpHof1-3
Test: as above
Procedure, shortened: as §1

Binder	SPOT peptide array binding signal intensity
B1	788

Target: SpHse1
Test: as above
Procedure, shortened: as §1

Binder	SPOT peptide array binding signal intensity
B1	1140

Target: SpLsb1
Test: as above
Procedure, shortened: as §1

Binder	SPOT peptide array binding signal intensity
B1	10.5

Target: SpLsb4
Test: as above
Procedure, shortened: as §1

Binder	SPOT peptide array binding signal intensity
B1	294

Target: SpMyo1
Test: as above
Procedure, shortened: as §1

Binder	SPOT peptide array binding signal intensity
B1	18.8

Target: SpNbp2
Test: as above
Procedure, shortened: as §1

Binder	SPOT peptide array binding signal intensity
B1	1300

Target: SpPex13
Test: as above
Procedure, shortened: as §1

Binder	SPOT peptide array binding signal intensity
B1	62.5

Target: SpRvs167
Test: as above
Procedure, shortened: as §1

Binder	SPOT peptide array binding signal intensity
B1	14.2

Target: SpSla1-D1-D2
Test: as above
Procedure, shortened: as §1

Binder	SPOT peptide array binding signal intensity
B1	≤ 0

Target: SpSla1-D3
Test: as above
Procedure, shortened: as §1

Binder	SPOT peptide array binding signal intensity
B1	43
